Compounds with a hit are over-represented: about 9.2% of the library has one in this group of screens.
NPC1 prom act – qHTS Assay for NPC1 Promoter Activators. Huh7 NPC1 promoter luciferase reporter, 24 h. Potency, µM (top dose mostly 9.22 µM), inactives show at the highest dose activation, usual class: activators. actives 2.4% (n = 320,000). AID 485313, 2010; further: % of control where 0% means no effect; nearly all actives have a fitted effect of over 60% in size
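In 1536-well qHTS, Huh7 cells harboring an NPC1 promoter–luciferase construct received compound for 24 h; activation was quantified by luminescence following luciferase reagent addition.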
Rab9 promoter act – qHTS Assay for Rab9 Promoter Activators; Huh7 Rab9 promoter-luciferase reporter, luminescence, 24 h; Potency, µM (top dose mostly 9.22 µM), for inactives: at the top dose activation, negative = inhibition, hits mostly activators; actives 2.8% (n = 320,000); AID 485297, 2010; further: % of control where 0% means no effect; nearly all actives have a fitted effect of over 60% in size
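Luminescence read-out: Huh7 cells stably expressing Rab9-luciferase, treated 24 h with compound at 37 °C, then lysed with luciferase reagent for 10 min at ambient before reading.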
ELG1 DNA repair – qHTS screen for small molecules that inhibit ELG1-dependent DNA repair in human embryonic kidney (HEK293T) cells expressing luciferase-tagged ELG1. HEK293T ELG1-luciferase reporter, luminescence, 16 h; DNA damage induced by 5-fluorouridine. actives 2.3% (n = 330,000). Potency, µM (highest dose often 46.1 µM), for the others: at the highest dose activity change, negative = inhibition, usual class: inhibitors. AID 504467, 2011; further: on the % scale 0 is the no-effect control and ±100 the full control effect; nearly all actives have a fitted effect of over 55% in size
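Reporter activity after DNA damage by 5-fluorouridine is monitored. Compound-treated cells incubate 16 hr at 37 °C, then ONE-Glo is added for 30 min before luminescence reading.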
SMN2 splice enh – qHTS Assay for Enhancers of SMN2 Splice Variant Expression; AID 1458, 2008; actives 2.8% (n = 210,000); Potency, µM (series often up to 46.1 µM), without a hit: top-dose activity change, positive = activation, usual class: activators; HEK293 SMN2-luciferase splicing reporter, luminescence, 30-36 h; further: % of control where 0% means no effect; nearly all actives have a fitted effect of over 55% in size
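HEK293 cells carry an SMN2 minigene-luciferase reporter in which exon 7 inclusion puts luciferase in frame. Cells were seeded at 2000 cells/well, attached for 10-12 hours, then exposed to compounds for 30-36 hours at 37C before ONE-Glo luminescence.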
FLuc counter – qHTS profiling assay for firefly luciferase inhibitor/activator using purifed enzyme and Km concentrations of substrates (counterscreen for miR-21 project); Luciferin 4-monooxygenase (Photinus pyralis), P08659; purified FLuc, Km substrates, luminescence inhibition; Potency, µM (doses to about 57.5 µM), without a hit: at the highest dose activity change, negative = inhibition, actives largely listed as inhibitors; actives 6.9% (n = 360,000); AID 588342, 2011;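 further: plate controls were vehicle for no effect and reference inhibitor for full effect; nearly all actives have a fitted effect of over 55% in size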
Target sequence (P08659 whole entry, looked up): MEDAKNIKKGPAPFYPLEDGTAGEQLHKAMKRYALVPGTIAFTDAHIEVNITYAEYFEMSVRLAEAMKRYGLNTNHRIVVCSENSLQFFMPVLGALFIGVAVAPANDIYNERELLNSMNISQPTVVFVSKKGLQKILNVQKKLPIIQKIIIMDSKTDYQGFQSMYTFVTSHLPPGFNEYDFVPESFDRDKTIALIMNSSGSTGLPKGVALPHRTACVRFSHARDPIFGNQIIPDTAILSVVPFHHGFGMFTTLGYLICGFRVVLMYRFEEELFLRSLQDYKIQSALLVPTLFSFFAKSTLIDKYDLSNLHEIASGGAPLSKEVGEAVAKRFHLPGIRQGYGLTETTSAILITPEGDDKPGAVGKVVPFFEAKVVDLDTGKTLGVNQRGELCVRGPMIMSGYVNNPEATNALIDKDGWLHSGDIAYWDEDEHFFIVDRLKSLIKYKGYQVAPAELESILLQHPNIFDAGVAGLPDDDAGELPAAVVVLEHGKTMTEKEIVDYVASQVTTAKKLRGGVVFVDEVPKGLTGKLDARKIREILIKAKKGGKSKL
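Purified P. pyralis luciferase, 10 nM final, with Km-level 10 uM D-luciferin and 10 uM ATP in 50 mM Tris acetate pH 7.5, 10 mM Mg acetate, 0.01% Tween-20, 0.05% BSA; 6-point qHTS titration about 60 µM downward; luminescence read.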
ELG1 genotox – qHTS screen for small molecules that induce genotoxicity in human embryonic kidney (HEK293T) cells expressing luciferase-tagged ELG1. Potency, µM (top dose mostly 46 µM), for inactives: at the top dose activity change, positive = activation, hits mostly activators. actives 1.3% (n = 330,000). HEK293T ELG1-luciferase reporter, luminescence, 16 h; further: % of control where 0% means no effect; nearly all actives have a fitted effect of over 60% in size
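HEK293T cells expressing luciferase-tagged ELG1 were exposed to compound or DMSO vehicle for 16 hr at 37 °C and 5% CO2. Luciferase activity was then measured with ONE-Glo after 30 min at room temperature.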
* = called active by the depositor; u = inconclusive; x = no result shown; [ ] = remark or other dose. The call rests on the fitted dose curve; in most records, active means well fitted curve in the direction sought with a large enough effect; inconclusive means small, poorly fitted or top-dose-only effect, or another doubt; inactive means no such curve, though single readings can be large; an effect the other way counts as inactive or inconclusive. Potency means the concentration at half of the fitted maximal effect.

SMILES	NPC1 prom act	Rab9 promoter act	ELG1 DNA repair	SMN2 splice enh	FLuc counter	ELG1 genotox
CCN(CC)CCNC(=O)c1sc2nc(C)cc(C)c2c1-n1cccc1	x	x	x	x	-6%	x
N/C(=N\OC(=O)C1CCCCC1)c1cccc([N+](=O)[O-])c1	11%	24%	u	10%	11µM*	u
Cc1cc2nc(-c3ccc(NC(=O)c4ccc(OCC(C)C)cc4)cc3)oc2cc1C	x	x	x	1%	-12%	x
Brc1cccc(-c2n[nH]c(-c3ccccc3)n2)c1	6.3µM*	3.5µM*	u	10µM*	3µM*	2.3µM*
CN(C)c1cccc(C(=O)Nc2nnc(Cc3ccccc3)s2)c1	18%	29%	u	x	u	u
S=c1[nH]cnc2sc(-c3ccccc3)cc12	17%	u	u	x	11µM*	0%
O=C(N/N=C/c1ccnc2ccccc12)c1ccccc1O	15%	8%	u	x	11µM*	15%
CCOC(=O)c1cccc(NC(=O)c2cnc3ccccc3n2)c1	u	2µM*	12%	x	17µM*	24%
Cc1cccc2c1OCC/C2=N\NC(=O)COc1ccccc1	u	u	u	9%	19µM*	u
COc1ccccc1CNC(=O)COC(=O)COc1ccccc1F	4%	-2%	21%	x	2%	-4%
Oc1ccc(/C=N/n2c(COc3ccccc3)n[nH]c2=S)c(O)c1	-9%	-7%	11%	x	-7%	3%
O=C(CSc1nc(-c2ccccc2)nc2c1Cc1ccccc1O2)Nc1ccc(C(=O)O)cc1	4%	7%	-8%	-15%	7.6µM*	0%
COc1ccc(NC(=O)Cn2c(=O)n(Cc3nc(-c4ccccc4)no3)c(=O)c3ccccc32)cc1Cl	x	x	x	x	-7%	x
O=C(N/N=C/c1cc(O)ccc1Br)c1cccnc1	-35%	-36%	u	x	u	u
COc1ccc(Nc2cc(Cl)nc(N)n2)cc1	14%	28%	u	u	-19%	u
COc1ccc(Cc2nc(-c3ccccc3)no2)cc1	u	u	u	u	15µM*	16µM*
COC(=O)c1sc(NC(=O)c2cc3c(s2)CCCC3)nc1C	28%	4%[1.84 µM]	u	4.5µM*	2.4µM*	1.2µM*
CCN(CC)c1ccc(NC(=O)c2cnn(-c3ccccc3)c2-n2cccc2)c(C)c1	x	x	x	u	-13%	x
CCN1C(=O)[C@H]2[C@@H](c3ccc(-c4ccc(F)cc4)c(OC)c3)N[C@@](CC(C)C)(C(=O)OC)[C@H]2C1=O	-6%	4%	-9%	x	-1%	-4%
CC(C)(C)c1ccccc1NC(=O)N1CCNC(=O)C1CC(=O)Nc1ccc(F)cc1 (stereo not given)	6%	10%	2%	x	-4%	3%
Nc1nc2ccc(O)cc2s1	-1%	3%	-7%	1%	-1%	1%
CC(C)(C)c1ccc(C(=O)NCCC(=O)NNC(=O)COc2ccccc2F)cc1	x	x	9%	x	x	-3%
CCOC(=O)[C@H]1[C@H]2COc3cc(OC)ccc3[C@@H]2N2C(=O)c3c(C)cc(C)cc3NC(=O)[C@@]12C	x	x	-11%	x	x	-1%
CC(C)(C)CC(=O)Nc1ccc(-c2cn3cccnc3n2)cc1	2.8µM*	u	u	x	9.5µM*	u
O=C(Nc1ccc(NC(=O)C2CCCCC2)nc1)c1ccccn1	u	3.5µM*	u	22µM*	17µM*	u
SMILES	NPC1 prom act	Rab9 promoter act	ELG1 DNA repair	SMN2 splice enh	FLuc counter	ELG1 genotox
COc1c(C)cc(C(=O)C2CCCN(Cc3cnc(N4CCOCC4)s3)C2)cc1C (stereo not given)	-3%	-7%	21µM*	-26%	-2%	-5%
Nc1ncccc1OCc1ccc(Cl)c(Cl)c1	2.8µM*	1.4µM*	u	x	7.6µM*	u
CC(=O)c1cc(NC(=O)c2ccc(C)cc2)c(=O)oc1C	-2%	-2%	u	x	17µM*	u
Cc1ccc(-c2nnc(Nc3ccc(C(=O)N(C)C)cc3)c3ccccc23)cc1S(=O)(=O)NCC1CCCO1 (stereo not given)	2%	15%	21µM*	5%	11µM*	-5%
CSc1ccc(NC(=O)Nc2ccccc2C(N)=O)cc1	u	u	u	x	1.1µM*	u
COc1ccc(-c2nc3ccccc3s2)cc1NC(=O)COc1ccc(C)cc1	x	x	x	1.3µM*	-2%	x
Clc1ccc(C2=NNC(=NCc3ccc4c(c3)OCO4)SC2)cc1	15%	15%	u	x	19µM*	-7%
CSC1=N/C(=C\c2ccc(F)cc2)C(=O)S1	2%	0%	12%	-7%	-12%	-5%
COc1ccc(-n2c(SCC(=O)Nc3cccc(C(=O)O)c3)nnc2-c2ccco2)cc1	0%	-2%	-16%	x	2%	-1%
Cc1ccccc1Nc1c(-c2ccc(N3CCOCC3)cc2)nc2cnccn12	u	u	u	x	1.5µM*	u
NCCCCCNC(=O)c1[nH]cnc1C(=O)N[C@@H](Cc1ccccc1)C(=O)OCc1ccccc1	x	x	14%	x	x	0%
COc1ccc2oc(-c3ccc(C)c(NC(=O)c4ccc5c(c4)OCCO5)c3)nc2c1	x	x	x	29%	u	x
CN(C)C(=O)CSc1ncccc1-c1nc2ccccc2[nH]1	9%	9%	14%	x	u	0%
Cc1c(C(=O)NCc2ccc3c(c2)OCO3)oc2ccc(S(=O)(=O)N3CCCCCC3)cc12	x	x	x	-33%	2%	x
Cc1cnc(NC(=O)C2COc3ccccc3O2)s1 (stereo not given)	0.1µM*	0.32µM*	u	10µM*	0.67µM*	u
COc1cc(C(CC(=O)Nc2ccc(C)c(F)c2)N2Cc3ccccc3C2=O)cc(OC)c1OC (stereo not given)	x	x	x	x	2%	x
O=C(O)c1cc(NC(=O)c2cccc(N3C(=O)c4ccccc4C3=O)c2)cc(C(=O)O)c1	-4%	6%	10%	x	-13%	3%
C/C(=N\NC(=O)c1cccc(C)c1)c1ccc(N2CCOCC2)cc1	10%	-6%	u	-9%	-10%	14%
O=C(OCC(=O)c1ccc(Cl)cc1Cl)c1cnccn1	-1%	-2%	-2%	x	12µM*	3%
Cc1nc2nc(SCc3ccc(F)cc3Cl)nn2c(C)c1Cc1ccccc1	x	x	x	x	-11%	x
O=C(Cl)c1c(Cl)cccc1Cl	x	x	x	25%	x	x
